An excerpt weighted towards active compounds, which were near 8.9% of everything screened.
IMPase cell inh: qHTS Assay for Identifying the Cell-Membrane Permeable IMPase Inhibitors; CHO-M1 cells, IP1 accumulation, HTRF TR-FRET ratio; inhibition (IP1 accumulation), % at 46.1 µM; 120,000 tested, under 10 active; active means well fitted curve in the direction sought with a large enough effect in the signal ratio, not every such curve was filed as active; inconclusive means small, poorly fitted or top-dose-only effect, or a change in a side signal; inactive means no such curve, though single readings can be large or run the other way; the % refers to the signal ratio;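 further: cells stimulated with carbachol in lithium chloride buffer; plate controls were DMSO basal wells for no effect and reference inhibitor wells for full effect; higher means more IMPase inhibition seen as more IP1 and lower FRET ratio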
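Seeded CHO-M1 cells were dosed with compound at up to 46 uM, stimulated with carbachol for 30 min, then lysed in IP-One detection reagents. Higher IP1 lowers the TR-FRET signal.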
IMPase Li inh: qHTS Assay for Identifying the Cell-Membrane Permeable IMPase Inhibitors: Potentiation with Lithium. CHO-M1 cells, IP1 TR-FRET (IP-One), carbachol + lithium. Potency, µM (doses to about 59.4 µM), for the others: at the highest dose activity, negative = IMPase inhibition, most hits filed as inhibitors. 210,000 compounds, 0.35% hits;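 further: IP1 builds up when IMPase is blocked and the TR-FRET signal falls; potency means the concentration at half of the fitted maximal effect; plate controls were basal vehicle for no effect and high inhibitor control for full effect; nearly all actives have a fitted effect of over 50% in size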
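Steps: plate 2000 CHO-M1 cells per well and culture 16–30 h; add compound and lithium; incubate 30 min, 37C; add d2-IP1 tracer and Eu cryptate anti-IP1 antibody in lysis buffer; read after 10 min at room temperature.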
NPSR antagonist: qHTS Assay for Antagonists of the Neuropeptide S Receptor: cAMP Signal Transduction; Q6W5P4; CHO-NPSR cells, cAMP TR-FRET, antagonist mode; Potency, µM (top dose mostly 38.3 µM), inactives show top-dose activity change, negative = inhibition, actives largely listed as inhibitors; 220,000 compounds, 1% hits; further: potency means the concentration at half of the fitted maximal effect; nearly all actives have a fitted effect of over 50% in size
Target sequence (Q6W5P4 whole entry, looked up): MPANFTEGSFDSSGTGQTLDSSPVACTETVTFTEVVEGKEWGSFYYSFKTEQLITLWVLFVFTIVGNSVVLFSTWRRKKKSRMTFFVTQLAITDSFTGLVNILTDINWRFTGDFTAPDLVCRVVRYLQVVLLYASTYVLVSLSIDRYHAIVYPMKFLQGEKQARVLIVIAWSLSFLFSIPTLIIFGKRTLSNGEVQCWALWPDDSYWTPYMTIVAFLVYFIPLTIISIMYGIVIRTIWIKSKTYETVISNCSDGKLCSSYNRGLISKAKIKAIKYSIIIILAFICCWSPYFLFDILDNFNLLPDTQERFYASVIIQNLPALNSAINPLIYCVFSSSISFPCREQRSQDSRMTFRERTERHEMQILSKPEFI
ALDH1A1 inh: qHTS Assay for Inhibitors of Aldehyde Dehydrogenase 1 (ALDH1A1); Aldehyde dehydrogenase 1A1 (Homo sapiens), P00352; 220,000 compounds, 7.3% hits; Purified ALDH1A1, NADH fluorescence, propionaldehyde substrate; Potency, µM (top dose mostly 75.3 µM), without a hit: top-dose activity, negative = inhibition, hits mostly inhibitors; AID 1030, 2008; active means well fitted inhibition curve with a large enough effect, not every such curve was filed as active; inconclusive means small, poorly fitted or top-dose-only effect, or another doubt; inactive means no such curve, though single readings can be large or run the other way;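 further: potency means the concentration at half of the fitted maximal effect; plate controls were no enzyme wells and a reference inhibitor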
12-hLO inh: qHTS Assay for Inhibitors of 12-hLO (12-human lipoxygenase); purified 12-hLO, xylenol orange hydroperoxide absorbance; Potency, µM (highest dose often 57.1 µM), without a hit: at the top dose activity change, negative = inhibition, actives largely listed as inhibitors; 150,000 compounds, 0.12% hits; further: potency means the concentration at half of the fitted maximal effect; nearly all actives have a fitted effect of over 55% in size
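Xylenol orange chromogenic assay: hydroperoxide from 12hLO oxidises Fe(II), giving red-shifted Fe(III)-XO absorbance. Conditions: 150 nM enzyme, 40 uM arachidonic acid, 25 mM Hepes pH 7.0, 0.01% Triton X-100, 30 min, room temperature.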
HPGD inh: qHTS Assay for Inhibitors of HPGD (15-Hydroxyprostaglandin Dehydrogenase); purified HPGD, NADH fluorescence kinetic, PGE2 substrate; Potency, µM, inactives show top-dose activity change, negative = inhibition, actives largely listed as inhibitors; 15-hydroxyprostaglandin dehydrogenase [NAD(+)] (Homo sapiens), P15428; 150,000 compounds, 4.3% hits; active means well fitted inhibition curve with a large enough effect, not every such curve was filed as active; inconclusive means small, poorly fitted or top-dose-only effect, or another doubt; inactive means no such curve, though single readings can be large or run the other way; further: potency means the concentration at half of the fitted maximal effect
Target sequence (P15428 whole entry, looked up): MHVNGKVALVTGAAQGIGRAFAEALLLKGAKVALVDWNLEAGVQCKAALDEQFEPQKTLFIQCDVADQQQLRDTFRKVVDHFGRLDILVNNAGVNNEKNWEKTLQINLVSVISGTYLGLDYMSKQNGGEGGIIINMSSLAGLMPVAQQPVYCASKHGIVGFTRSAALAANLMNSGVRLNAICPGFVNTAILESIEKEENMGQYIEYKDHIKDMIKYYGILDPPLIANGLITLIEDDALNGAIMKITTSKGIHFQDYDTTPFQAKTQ
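NADH formation kinetics: reaction with 30 uM PGE2 and 1 mM NAD+ (final), 20 nM enzyme, Tris-HCl pH 8 with Tween 20, after 15 min compound preincubation at room temperature. Fluorescence change, last versus first of five reads.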
Starred values were filed as active, the others as inactive; ? = inconclusive; . = no result shown; [ ] = dose if it differs, or a comment. Unless noted, the call rests on the fitted dose curve; in most records, active means well fitted curve in the direction sought with a large enough effect; inconclusive means small, poorly fitted or top-dose-only effect, or another doubt; inactive means no such curve, though single readings can be large; an effect the other way counts as inactive or inconclusive. Unless noted, on the % scale 0 is the no-effect control and ±100 the full control effect.

SMILES | IMPase cell inh | IMPase Li inh | NPSR antagonist | ALDH1A1 inh | 12-hLO inh | HPGD inh
COc1cc2c(-c3ccc(O)cc3)nc3c(c(C)nn3-c3ccccc3)c2cc1OC | . | 10% | -22% | ? | -4% | ?
Cc1cccc(NC(=S)NNC(=O)c2csc3c2CCCC3)c1 | 5 | 1%[38.3 µM] | -8%[46.1 µM] | ? | ? | 1%
C=CCNC(=O)c1ccc(C(=O)c2ccccc2)cc1 | 2 | 1%[38.3 µM] | -9%[46.1 µM] | ? | 1% | 13µM*
COc1cc(C(=O)NC(=S)Nc2ccccc2[N+](=O)[O-])cc(OC)c1OC | . | 1% | -14% | 18µM* | . | .
FC(F)(F)c1nc(-c2cccnc2)ncc1-c1nnnn1-c1ccccc1 | 7 | 13%[38.3 µM] | -15%[46.1 µM] | 5% | -4% | -11%
O=C(NC(=S)Nc1ccc(-c2ccc(CO)o2)cc1)c1cccs1 | . | -6% | -28% | 20µM* | . | .
O=C(Nc1ccc(N2CCN(C(=O)c3cccs3)CC2)c(Cl)c1)c1ccco1 | -1 | 26%[38.3 µM] | -24%[46.1 µM] | 28µM* | -2% | -5%
Cc1cnc(NC(=O)c2ccc3c(c2)C(=O)N(Cc2ccco2)C3=O)s1 | 4 | 10%[38.3 µM] | 1%[46.1 µM] | ? | -10% | -8%
CNCC(=O)Nc1ccc(Cl)c(C(F)(F)F)c1 | . | 1% | 10% | 3% | . | .
C/C(=N\Nc1nc2c(s1)CCCC2)c1ccc(Cl)cc1 | 10 | 4%[38.3 µM] | -11%[46.1 µM] | 28µM* | ? | -14%
CN(Cc1ccccc1)C(=O)CCCn1c(=O)[nH]c2cc(Cl)ccc2c1=O | -2 | 11%[38.3 µM] | -9%[46.1 µM] | -8% | -1% | 25µM*
Cc1cc(C(=O)CN2C(=O)CN(C)C2=O)c(C)n1-c1cccc(S(=O)(=O)N2CCOCC2)c1 | . | 2% | 5% | ? | . | .
COc1ccccc1CN(CC(=O)NCc1ccco1)C(=O)CNS(=O)(=O)c1ccc(C)cc1 | 5 | 10%[38.3 µM] | -4%[46.1 µM] | 22µM* | -8% | 3%
CCOC(=O)c1cccc(NC(=O)CSc2nnc(-c3ccoc3C)n2CCOC)c1 | 15 | 4%[38.3 µM] | 0%[46.1 µM] | 20µM* | 11% | -14%
CC(C)Oc1ccc(C(=O)O)cc1 | . | . | -16% | 4% | . | .
Cc1cc(NC(=O)CCOc2ccc(F)cc2)no1 | . | . | -1% | 0.71µM* | . | .
CCCCOC(=O)c1sc2nc(C)cc(C)c2c1N | . | . | 4%[7.67 µM] | . | . | .
CCCC1=NN2C(=N)/C(=C\c3ccc(SCc4ccco4)o3)C(=O)N=C2S1 | -5 | 14%[38.3 µM] | -8%[46.1 µM] | 22µM* | -21% | 22µM*
CC1Cc2ccccc2N1C(=O)c1ccc(N2CCCCC2)c([N+](=O)[O-])c1 (stereo unspecified) | 5 | 9% | -34% | 22µM* | 0% | -19%
COc1cc(C(=O)N2CCN(Cc3ccccc3C(F)(F)F)CC2)cc(OC)c1OC | -1 | 20%[38.3 µM] | -29%[46.1 µM] | ? | -15% | -9%
S=C(Nc1ccccc1)Nc1ccc(Cl)cc1Cl | -7 | 27% | 11%[46.1 µM] | 7.9µM* | 14% | -27%
Cc1cc(C)c2cc(C=O)c(Cl)nc2c1 | . | -2% | 43% | ? | . | .
c1nnc2c3c4c(sc3ncn12)CCCC4 | -5 | -4% | -8%[46.1 µM] | 22% | 0% | -2%
CCOc1ccc(OCc2cccc(C(=O)N3CCCC3)c2)cc1 | 5 | 20%[38.3 µM] | -19%[46.1 µM] | -5% | -4% | -11%
Cc1ccccc1CSCC(=O)NCc1ccco1 | . | 0% | -11% | 16µM* | -8% | 11µM*
SMILES | IMPase cell inh | IMPase Li inh | NPSR antagonist | ALDH1A1 inh | 12-hLO inh | HPGD inh
C1CCc2nnc(-c3nnc4n3CCCCC4)n2CC1 | 1 | 31%[38.3 µM] | -4%[46.1 µM] | 6% | 3% | -8%
Clc1ccc(-n2cccc2CN2CCc3c([nH]c4ccccc34)C2c2ccccn2)nc1 (stereo unspecified) | . | 26% | ? | 14µM* | . | .
Cc1ccc(Cl)c2c1NC(=O)C2(O)CC(=O)c1ccccc1O (stereo unspecified) | -5 | -6% | -8%[46.1 µM] | ? | -1% | -14%
COCCn1c(SCC(=O)c2ccc3c(c2)OCCO3)nnc1C(C)C | 3 | 10%[38.3 µM] | -10%[46.1 µM] | 10µM* | 1% | -9%
COc1ccc(-c2nnc3n2-c2ccccc2SC3)cc1OC | -7 | 13%[38.3 µM] | -23%[46.1 µM] | 16µM* | -12% | 35µM*
COc1ccc(O)c(C(=O)c2cnn(C(=O)c3cc(C)oc3C)c2)c1 | -8 | 0%[38.3 µM] | -6%[46.1 µM] | 3.5µM* | -9% | -15%
O=C(Oc1ccc2c(c1)OCO2)c1ccc(F)cc1Cl | 6 | 21%[38.3 µM] | -29%[46.1 µM] | -11% | -28% | ?
O=C(Nc1ccc2sccc2c1)c1cccc(N2C(=O)CCC2=O)c1 | . | 5% | 11% | 13% | . | .
C=CCNC(=O)/C(C#N)=C/c1ccc(OS(=O)(=O)c2ccc(C)cc2)c(OC)c1 | . | 14% | -22% | 25µM* | -3% | 28µM*
CCN1C(=O)/C(=C/c2ccc(N3CCCC3)cc2)NC1=S | . | 24% | -26% | 13µM* | -27% | -18%
C[C@H]1Cc2c(-c3ccccc3)nc3c(c2CO1)CN(C(=O)NCCc1c[nH]c2ccccc12)CC3 | . | 8% | . | 11%[13.5 µM] | 4%[11.4 µM] | 0%
O=C(COC(=O)/C=C/c1ccco1)Nc1cccc([N+](=O)[O-])c1 | -17 | -2% | 13% | 25µM* | -3% | -14%
CCCNC(=O)c1ccc2c(=O)n(Cc3ccco3)c(=S)[nH]c2c1 | . | -3% | -27% | 7.1µM* | . | .
Cc1cccc(NC2=C(NCCO)C(=O)c3ccccc3C2=O)c1 | . | 26% | -36% | 25µM* | -12% | -6%
O=C(Nc1ccc2c(c1)OCCO2)c1cccs1 | 5 | -1% | 15% | ? | 8% | 20µM*
Oc1ccccc1C(=S)N1CCN(c2cccc(Cl)c2)CC1 | . | 9% | 12% | 10µM* | . | .
CC(=O)C1CCN(Cc2ccccc2)CC1 | 7 | 37%[38.3 µM] | -3%[46.1 µM] | -5% | 10% | -10%
COc1ccc(C(=O)N2CCN(Cc3ccc4c(c3)OCO4)CC2)cc1[N+](=O)[O-] | . | 8% | 11% | 1.6µM* | . | .
Fc1cccc(Cl)c1CSc1nnnn1-c1ccc2c(c1)OCO2 | -2 | -6%[38.3 µM] | -14%[46.1 µM] | 14µM* | -11% | -16%

From PubChem BioAssay
